High-throughput results deposited in PubChem by several laboratories.
In the library only some 3.4% were active in any assay of this set; here they are far more common.
NRP1-CendR mod – modulators of CendR peptide binding to human neuropilin-1; O14786; FAM-RPARPAR peptide binding to NRP-1, fluorescence polarization; inhibition, % at 25 µM; 0.85% of 360,000 active;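 active = inhibition or corrected inhibition above about 18%, plus a signal ratio from 0.5 to 1.5, limit read from the data, passing the limit was not always enough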
ADAM10 inh – inhibits human ADAM10 | 0.62% of 370,000 active | inhibition, % at 7 µM | O14672 | recombinant ADAM10, EDANS/DABCYL FRET peptide cleavage, 3 h;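 active = inhibition above a per-campaign cutoff equal to the mean of compounds falling between control-based bounds plus 3 SD, cut at about 20% in these data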;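 note: 0% = DMSO wells while the 100% control is not disclosed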
HGIII-sPLA2 inh – Blocks human group III sPLA2 activity; Q9NZ20; QFRET BODIPY PC-A2 liposome hydrolysis, fluorescence; inhibition, % at 12.2 µM; 0.56% of 370,000 active;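 active = inhibition above mean plus 3 SD of compounds lying within the high and low control bounds, cut at about 19% in these data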;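 note: 0% = median of test compound wells and 100% = no enzyme DMSO wells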
Target sequence (Q9NZ20 whole entry, looked up): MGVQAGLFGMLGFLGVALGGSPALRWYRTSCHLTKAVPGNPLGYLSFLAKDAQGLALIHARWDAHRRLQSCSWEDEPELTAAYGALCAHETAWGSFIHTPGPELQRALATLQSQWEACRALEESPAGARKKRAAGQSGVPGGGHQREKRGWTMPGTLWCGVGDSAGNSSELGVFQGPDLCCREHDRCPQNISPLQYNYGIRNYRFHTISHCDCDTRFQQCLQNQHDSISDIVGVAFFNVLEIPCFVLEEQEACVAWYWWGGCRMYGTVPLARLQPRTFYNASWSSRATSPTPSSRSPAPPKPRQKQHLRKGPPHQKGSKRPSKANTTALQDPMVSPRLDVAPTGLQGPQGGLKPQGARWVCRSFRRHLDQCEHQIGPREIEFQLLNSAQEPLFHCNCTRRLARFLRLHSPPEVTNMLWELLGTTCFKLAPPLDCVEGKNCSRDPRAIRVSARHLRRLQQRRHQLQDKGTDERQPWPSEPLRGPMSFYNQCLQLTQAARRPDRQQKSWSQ
KLK7 zymogen act – activates the human kallikrein-7 zymogen; P49862; 0.9% of 370,000 active; activation, % at 7 µM; purified proKLK7, EDANS-DABCYL substrate fluorescence; 100% is mature enzyme control, 0% vehicle;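 active = activation above the mean of all tested compounds plus 3 SD, computed per campaign excluding outliers beyond control limits, cut at about 13% in these data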
ADAM17 inh – inhibitors of human ADAM17 | P78536 | recombinant ADAM17, EDANS/DABCYL FRET peptide cleavage | inhibition, % at 6.95 µM | 0.83% of 370,000 active;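 active = inhibition above the mean of compounds lying between control limits plus 3 SD, set per campaign, cut at about 8.5% in these data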;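 note: 0% = DMSO-only wells as the low control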
Active calls of the source: *; i = inactive; x = no result given.

SMILES	NRP1-CendR mod	ADAM10 inh	HGIII-sPLA2 inh	KLK7 zymogen act	ADAM17 inh
COc1ccc(CN(CCN2CCOCC2)C(=O)c2ccccc2C)cc1OC	x	-3.9	5.2	-0.1	-4.0
CCC[C@H]1[C@@H](OC(=O)NCc2ccccc2)CC[C@@]23CCCN2C(=O)CCC[C@@H]13	x	-3.0	0.6	x	-6.3
CCOC(=O)C1(Cc2ccccc2)CCN(Cc2cccc(C#N)c2)CC1	x	-3.2	2.7	-0.9	-1.0
COC(=O)NNC(=O)c1ccc(Cl)cc1Cl	0.8	1.8	0.0	-0.4	5.3
C[C@H]1[C@@H](OC(=O)NCc2ccco2)CC[C@@]23CCCN2C(=O)CCC[C@@H]13	x	-3.2	11.9	x	-5.0
O=C(NNc1ncnc2c1cnn2-c1ccc(F)cc1)c1ccco1	29.3*	-10.3	2.5	0.1	-3.4
Cc1ccnc(N2C(=O)c3cccc4c([N+](=O)[O-])ccc(c34)C2=O)c1	36.3*	-8.1	11.4	-0.4	-5.2
C=CCC(=O)N1CCC(n2nccc2NC(=O)CCOc2ccccc2)CC1	27.8*	3.2	-3.7	-0.5	-0.7
COc1ccccc1COc1ccc2c(C)c(CC(=O)O)c(=O)oc2c1C	36.3*	-273.5	-1.1	-4.0	-101.9
O=c1[nH]c(NCCO)nc2c1C1(CCCCC1)Cc1ccccc1-2	-7.0	i	-30.3	-9.6	-438.8
CC(=O)NN1C(=O)c2ccccc2NC1c1ccccc1O (stereo unspecified)	1.1	i	-2.0	-0.5	-261.0
NC(=S)Nc1cc2ccccc2c2ccccc12	2.7	-109.4	13.5	14.1*	-27.0
O=C(N/N=C/c1coc2ccccc2c1=O)c1ccccc1	-32.4	4.3	-2.1	5.6	-3.0
COc1ccc(-c2nnc(SCC(=O)Nc3ccc(S(=O)(=O)Nc4nccs4)cc3)n2-c2ccc(OC)cc2)cc1	x	19.0	-28.5	0.1	5.5
Cc1ccc(S(=O)(=O)CCC(=O)OCc2cc(C)ccc2C)cc1	26.6*	-5.9	-11.3	0.4	0.6
C=CCn1c(COc2ccc(C)cc2)nnc1SCC(=O)c1ccc(-c2ccccc2)cc1	x	7.8	-16.4	-0.3	-0.2
CC(C)(C)c1cc[n+](C2=C([O-])c3ccccc3C(=O)/C2=N\S(=O)(=O)c2cccs2)cc1	30.7*	-1.7	6.0	0.8	-1.8
COc1ccc(NC(=O)Nc2ccc3c(c2)C(=O)N([C@H](C)CO)C[C@H](C)[C@@H](CN(C)Cc2ccc(Cl)c(Cl)c2)OCCCC[C@@H](C)O3)cc1	-8.5	21.2*	-18.6	-0.5	5.3
O=C(NCc1ccccc1Cl)O[C@H]1CC[C@@]23CCCN2C(=O)CCC[C@H]3C1	x	0.6	-3.2	x	-3.0
CC(CCN1CCC(C(O)(c2ccccc2)c2ccccc2)CC1)Oc1cccc(F)c1 (stereo unspecified)	x	2.8	-17.1	0.8	4.5
O=c1cc(-c2ccccc2)c2ccc(O)c(CN3CCCCC3)c2o1	-5.9	-227.9	0.4	10.9	-59.6
O=S(=O)(Nc1cccc(-c2ccc(N3CCCCCC3)nn2)c1)c1ccc(F)cc1	2.3	6.8	-26.0	0.3	-1.9
O=S(=O)(NCc1ccccc1)c1ccc(S(=O)(=O)N(Cc2ccccn2)Cc2ccco2)cc1	37.5*	12.7	-13.7	0.1	2.8
CCCCn1c(=O)[nH]c2nc3cc(N)ccc3nc2c1=O	131.6	-28.5	-160.1	2.8	-6.6
N#Cc1c(C(F)(F)F)cc(-c2ccc(F)cc2)[nH]c1=O	5.3	i	-11.0	8.2	-401.0
SMILES	NRP1-CendR mod	ADAM10 inh	HGIII-sPLA2 inh	KLK7 zymogen act	ADAM17 inh
C=CCNC(=O)C1CC(=O)N(c2ccc(OCC(=O)NCc3ccccc3)cc2)C1 (stereo unspecified)	26.5*	5.9	8.3	0.8	-3.5
Cc1ccc(Nc2c(-c3ccccc3O)nc3ncccn23)cc1	25.3*	13.3	5.2	1.4	2.0
Cn1c2ccccc2c2c(C(=O)N3CCN(c4ccccn4)CC3)cn(C3CCCC3)c(=O)c21	38.4*	-84.6	-9.0	0.2	-29.6
COc1ccc(-c2cc(C(F)(F)F)nc(SCC(=O)Nc3cc(C)on3)n2)cc1OC	39.0*	-44.4	-2.6	-0.3	-269.6
NC(=O)C1CCN(C(=O)C2CCC(=O)N(Cc3ccc(Cl)cc3)C2)CC1 (stereo unspecified)	11.4	-10.5	2.2	-0.2	-3.1
CC(C)(C)OC(=O)N(CCc1ccccc1)Cc1ccccc1OCc1ccc(NC(=O)C2CCC2)cc1	9.3	-2.7	-8.9	0.2	-1.3
C[C@@H]1ON(C)[C@H]2C[C@H]3c4[nH]c5c(-c6ccc7c(c6)OCO7)cccc5c4CCN3C(=O)[C@@H]12	x	-21.8	-11.0	1.2	-5.7
Cc1ccc(-c2cc(=O)c3cc(C)ccc3[nH]2)cc1	30.1*	-64.6	1.2	-0.7	-17.0
O=C(Cn1c(=O)c2c(ncn2C2CCCC2)n(Cc2ccccc2)c1=O)N1CCc2ccccc21	29.1*	7.6	-5.5	-0.7	3.4
CC(=O)N1CCCc2cc(S(=O)(=O)CCC(=O)Nc3cccc(C)c3C)ccc21	21.9	1.8	0.0	0.1	0.3
CCOc1ccc(N(CC(=O)NCCSc2ccccn2)S(=O)(=O)c2ccc(Cl)cc2)cc1	2.0	-3.2	-0.8	-0.8	-0.2
COc1ccc(-c2cc(C(F)(F)F)nc(SCC(=O)NCCN3CCOCC3)n2)cc1OC	31.1*	-148.9	3.1	10.6	-40.7
COc1cc(/C=N/S(=O)(=O)CCc2ccccc2)cc(OC)c1O	38.9*	4.5	4.3	-0.4	4.1
C[C@@]12CCC3[C@@](CCC4[C@@]3(C)CCC[C@@]4(C)C(=O)Nc3ccc(Cl)cc3)(CC1=O)C2 (stereo partly specified)	26.5*	-5.9	7.1	-0.3	-3.7
C=CCCC1CN(Cc2ccc(OC)cc2)S(=O)(=O)c2c(F)cccc2O1 (stereo unspecified)	x	2.3	3.4	-0.7	3.4
CC1(OC(=O)CCc2ccccc2)C(=O)C=C2C=C(c3ccc(C#N)cc3)N(C3CCCC3)C=C2C1=O (stereo unspecified)	30.3*	-77.7	-0.6	-0.4	-23.1
CCCN(CCC)C(=O)Cn1c(=O)c2sccc2n2c(=S)sc(-c3ccccc3)c12	42.0*	-6.8	-3.8	-0.1	1.4
Cc1ccc(NC(=O)c2cc(-c3ccco3)on2)cc1C	-25.9	-49.4	-8.1	1.7	-18.4
Cc1ccc(S(=O)C(c2ccccc2)c2ccccc2)cc1 (stereo unspecified)	20.4*	0.4	-3.1	0.1	-0.3
Cc1cc(C(=O)NNC(=O)Nc2ccccc2)no1	-0.7	-4.2	-0.3	0.3	-5.6
CN(C)/C=C1\NC(=S)N(c2ccccc2)C1=O	24.7*	17.2	-5.9	-0.5	0.8
COc1ccc2c(c1)N=CN1CCc3c([nH]c4ccccc34)C3=NCC[C@@]321	x	-13.5	4.9	x	-5.2
CCC(C)NC(=O)c1cnn2c1NC(c1cccs1)CC2C(F)(F)F (stereo unspecified)	21.6*	-9.3	-11.8	0.2	-7.2
N#CCc1c(C#N)c(N)nc(N2CCN(S(=O)(=O)c3ccccc3)CC2)c1C#N	-0.5	-159.3	-16.9	-21.2	-57.4
